Screens as filed in PubChem BioAssay.
Hits are enriched below; roughly 27% of the tested compounds scored in any of these assays.
Cav3 T inh: inhibitors of human Cav3.2 T-type calcium channel. O95180. Cav3.2-expressing cells, Fluo-4 calcium fluorescence FDSS; stronger effect = lower value. B-score at 10 µM. 100,000 compounds, 4% hits. AID 449739;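 active = single-dose well whose peak fluorescence ratio is a statistical outlier from its plate by either plate-standardised score or position-corrected B-score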
CYP2C19 inhib: human CYP2C19 inhibition | CYP2C19 Supersomes, luciferin-H EGE luminescence, 30 min | P33261 | 96,000 compounds, 21% hits | inhibition, % at 5 µM;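 active = CYP2C19 inhibition above a set limit at 5 µM in the primary screen, cut at about 50% in these data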
CYP2C19 act: activators of human cytochrome P450 2C19 | P33261 | recombinant CYP2C19, luciferin-H EGE luminescence; stronger effect = higher value; 0 = fully inhibited enzyme, 1 = untreated enzyme | activation factor at 5 µM | 96,000 tested, under 10 active | AID 1025;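 active = activation factor of at least 2 at 5 µM in the primary screen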
CYP2C9 inh: inhibitors of human CYP2C9; AID 777; 96,000 compounds, 20% hits; CYP2C9 Supersomes, luciferin-H conversion, luminescence; P11712; inhibition, % at 5 µM;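 active = blocking of liver enzyme CYP2C9 beyond about 50% at 5 µM, limit read from the data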
Target sequence (P11712 whole entry, looked up): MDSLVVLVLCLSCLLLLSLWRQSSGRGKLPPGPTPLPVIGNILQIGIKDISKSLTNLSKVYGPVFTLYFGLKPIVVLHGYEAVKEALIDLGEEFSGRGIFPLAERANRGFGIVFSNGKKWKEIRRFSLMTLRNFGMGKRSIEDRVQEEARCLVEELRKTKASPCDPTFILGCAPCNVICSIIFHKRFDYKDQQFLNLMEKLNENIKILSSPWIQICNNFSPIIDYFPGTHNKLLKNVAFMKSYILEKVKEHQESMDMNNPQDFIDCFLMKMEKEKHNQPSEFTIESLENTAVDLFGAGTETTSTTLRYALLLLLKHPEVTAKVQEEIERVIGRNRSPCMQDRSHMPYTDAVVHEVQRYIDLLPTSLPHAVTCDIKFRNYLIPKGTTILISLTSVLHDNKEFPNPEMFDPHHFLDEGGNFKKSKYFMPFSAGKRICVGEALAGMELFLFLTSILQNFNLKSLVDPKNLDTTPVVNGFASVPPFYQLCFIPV
CYP2C9 act: increases human cytochrome P450 2C9 activity; P11712; recombinant CYP2C9, luciferin-H conversion, luminescence; stronger effect = higher value; factor 1 = untreated enzyme, 0 = blocked; activation factor at 5 µM; 96,000 compounds, 1.4% hits;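 active = activation factor of 2 or more for CYP2C9 at a 5 µM dose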
A number is an active result; 0 = inactive; - = no result shown.

SMILES	Cav3 T inh	CYP2C19 inhib	CYP2C19 act	CYP2C9 inh	CYP2C9 act
O=C(Nc1ccccc1F)c1ccc(COc2ccc(Cl)cc2Cl)o1	0	-	-	-	-
O=C(c1ccccc1)c1cn[nH]c1-c1ccccc1O	0	0	0	0	0
COC(=O)C1=C(C)NC(C)=C(C(=O)OCCN(C)Cc2ccccc2)C1c1cccc([N+](=O)[O-])c1 (centres undefined)	-4.1	-	-	-	-
CCOC(=O)N1CCN(C(=O)CN(c2cccc(C(F)(F)F)c2)S(C)(=O)=O)CC1	0	0	0	0	0
NC(=O)COC(=O)c1ccc(S(=O)(=O)N2CCCCCC2)cc1	0	0	0	0	0
O=S(=O)(c1ccc(Br)s1)N1CCN(c2ccccn2)CC1	0	99.4	0	98.1	0
COc1ccc2[nH]c3c(c2c1)CCn1c-3nc2ccccc2c1=O	-	74.6	0	0	0
Cc1ccc2c(n1)sc1c(-c3ccc(Br)cc3)c(C#N)c(N)nc12	0	0	0	0	0
Cc1ccc(NC(=O)c2cc(C)nn2-c2ccccc2)cc1	0	59.7	0	0	0
CCN(CC)c1ccc(NC(=O)c2ccccc2F)cc1	0	0	0	0	3
O/N=C/CCn1c(=S)sc2ccccc21	0	0	0	0	5.1
N#Cc1c(NC(=O)Cn2c(=O)oc3ccccc32)oc(-c2ccccc2)c1-c1ccccc1	0	0	0	75.7	0
C=CCn1c(SCC#N)nc2c(c1=O)C(C)(C)Cc1ccccc1-2	-	0	0	0	0
O=c1oc2cc(OCc3ccc(F)cc3F)ccc2cc1-c1ccccn1	0	0	0	0	0
O=C(Nc1ccccc1Sc1ccccc1)c1ccccc1	0	86	0	77	0
CCOc1ccc(N(CC(=O)NCc2ccco2)S(=O)(=O)c2ccc(OC)c(OC)c2)cc1	0	98	0	62	0
O=c1c(F)cn(C2CCCO2)c(=O)n1Cc1ccccc1F (centres undefined)	0	84	0	0	0
Cc1ccc(NC(=O)CS(=O)CC(=O)NCC2CCCO2)cc1 (centres undefined)	0	0	0	0	0
COC(=O)C1CCN(Cc2ccc(C)cc2)CC1	-	85	0	0	0
COC(=O)[C@@H]1[C@H]2C[C@H]3c4[nH]c5ccccc5c4CCN3C[C@@H]2CC[C@@H]1O	0	-	-	-	-
O=C(Nc1ccc(N=Nc2ccccc2)cc1)c1ccc(Cl)cc1Cl	0	0	0	0	0
COc1ccc(NC(=O)CC#N)cc1OC	0	0	0	0	0
O=C(c1cccc(F)c1)N1CCN(CC2CC3C=CC2C3)CC1 (centres undefined)	0	89.9	0	0	0
CCCn1c(SCC(=O)O)nc2ccccc21	0	0	0	0	0
c1coc(CNc2nc(N3CCCCC3)nc3ccccc23)c1	-4.34	0	0	0	0
SMILES	Cav3 T inh	CYP2C19 inhib	CYP2C19 act	CYP2C9 inh	CYP2C9 act
O=C(NN1C(=O)C2C3C=CC(C4CC34)C2C1=O)c1ccc(Cl)cc1Cl (centres undefined)	0	0	0	0	0
COc1cccc(-n2nc(-c3ccnn3-c3ccc(F)cc3)c(=O)n(C)c2=O)c1	0	66.6	0	80.1	0
O=C(Cc1ccc(-n2cccc2)cc1)NC1CCCCC1	0	55.4	0	68.8	0
CC(=O)N1CCC(N(CCN2CCOCC2)C(=O)Nc2ccc(Cl)c(Cl)c2)CC1	0	-	-	-	-
CC(C)(C)NC(=O)c1cccc(NC(=O)c2cccc(O)c2)c1	0	0	0	0	0
Cc1ccc(SCCNC(=O)/C=C/c2ccccc2Cl)cc1	-2.8	0	0	0	0
O=C(NCCSCc1c(F)cccc1Cl)c1ccco1	0	80	0	75	0
Cc1cc(C)nc(SCCC(=O)N(C)C)n1	0	0	0	0	0
COc1ccc(NC(=O)C2OCCc3ccccc32)c(OC)c1 (centres undefined)	0	91.4	0	0	0
CCOC(=O)CSC1=C(C#N)C(c2ccccc2OCC)C(C#N)C(=O)N1 (centres undefined)	0	82.6	0	77.6	0
CCOC(=O)COc1ccc(S(=O)(=O)Nc2cccc(SC)c2)cc1	0	88	0	78	0
Cc1ccc(SCc2cc(=O)n3[nH]c(C)nc3n2)cc1	0	0	0	56	0
COc1cc2c(O)c3c(c(-c4ccc5c(c4)OCO5)c2cc1OC)C(=O)OC3	-4.21	0	0	68.2	0
CS(=O)(=O)N(CC(=O)Nc1ccccc1C(=O)NCCc1ccccc1)c1ccc2c(c1)OCCO2	0	87	0	94	0
O=C(c1ccccc1Oc1ccccc1)N1CCN(c2ccccc2F)CC1	-5.41	78.8	0	90.1	0
Cc1cccc(C)c1N(CC(=O)Nc1cccc(N(C)S(C)(=O)=O)c1)S(C)(=O)=O	0	0	0	58.5	0
O=C1CC(NCc2ccc3c(c2)OCO3)C(=O)N1Cc1ccc2c(c1)OCO2 (centres undefined)	0	0	0	0	0
Cc1cc(C)cc(N2C(=O)C3C4C=CC(C4)C3C2=O)c1 (centres undefined)	0	63	0	0	0
COc1ccccc1CNC(=O)C1CC(c2cccc([N+](=O)[O-])c2)=NO1 (centres undefined)	0	0	0	0	2.5
COc1ccc(-n2ncc3c(NCc4ccccn4)ncnc32)cc1	0	60.9	0	53.1	0
COCC(=O)N/N=C/c1ccc(Sc2nc3ccccc3s2)o1	0	0	0	0	0
O=C(CSCC(=O)Nc1ccc2ccccc2c1)NCc1ccccc1	0	0	0	0	0
CCC(=O)c1cc(F)c(N2CCN(S(=O)(=O)c3ccc(C)cc3)CC2)cc1C	0	0	0	59	0
CCCOC(=O)c1ccc(OCC(O)CN2C(=O)NC(C)(C)C2=O)cc1 (centres undefined)	0	0	0	0	0
CC1=CCC(C(=O)O)(C(=O)N/N=C/c2cccs2)C(c2ccc(F)cc2)C1 (centres undefined)	0	0	0	67	0
SMILES	Cav3 T inh	CYP2C19 inhib	CYP2C19 act	CYP2C9 inh	CYP2C9 act
O=C(NCc1ccccc1)C1CCCN(S(=O)(=O)c2cccnc2)C1 (centres undefined)	0	0	0	0	0
Cn1c(C(=O)N2CCN(C(=O)c3ccco3)CC2)cc2c(=O)n3ccccc3nc21	0	0	0	0	0
Cc1cccc2sc(NC(=O)CCNS(=O)(=O)c3cccc4nonc34)nc12	-	72	0	58	0
CC(=O)Nc1ccc(N2C(=O)CSC2c2ccc(F)cc2)cc1 (centres undefined)	0	0	0	0	0
c1ccc(COc2cccc(CNn3cnnc3)c2)cc1	0	50.3	0	0	0
CC1CCCCC1NC(=O)COC(=O)COc1ccc(Cl)cc1 (centres undefined)	0	0	0	0	0
Cc1cc(OCC(=O)Nc2ccncc2)c(C)cc1Br	0	100	0	100	0
O=C1CC2(CCCCCC2)Oc2ccc(Cl)cc21	0	-	-	-	-
CSc1nnc2n(Cc3ccccc3)c(=O)c3c4c(sc3n12)COC(C(C)C)C4 (centres undefined)	-	0	0	0	0
COc1ccc(NC(=O)Nc2ccc(OC)cc2)cc1	-	0	0	0	0
Cc1ccc(C(=O)N/C(=C/c2cccs2)C(=O)N2CCCCCC2)cc1	0	0	0	51.1	0
